These results are taken from PubChem BioAssay.

Each structure is given as a SMILES string.

The assay in a line: survival rescue of mitochondrial mutant cells in low glucose, primary screen, MELAS cybrids, Rieske KO mouse fibroblasts, CellTiter-Glo (AID 1508586).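 Note: test concentration not given here; z relative to plate mean and SD of compound and empty wells.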 The settings on record: Rieske KO mouse fibroblast survival, CellTiter-Glo 72 h.
In the case of `Cc1cc2c(F)c(Oc3ncnn4cc(OCC(C)O)c(C)c34)ccc2[nH]1` (stereo not given), the z-score turned out to be 0.759.
To `COC1C(O)CC(=O)OC(C)CC=CC=CC(OC2CCC(N(C)C)C(C)O2)C(C)CC(CC=O)C1OC1OC(C)C(OC2C[C@](C)(O)C(O)C(C)O2)C(N(C)C)C1O` (stereo not given in full) belongs -0.158; to `CC(=O)c1cc([N+](=O)[O-])c(Sc2ccc(F)cc2F)s1`, 0.533.
To `C[C@]12C[C@@]3(O)O[C@@H](O1)[C@]1(COC(=O)c4ccccc4)[C@H]3C[C@@]12OC1OC(CO)C(O)C(O)C1O` (stereo not given in full) belongs -0.113.
To `O=c1[nH]c(=O)n(C2CC(O)C(CO)O2)cc1C(F)(F)F` (stereo not given) belongs -0.513; to `CC1(C)O[C@@H]2C[C@H]3[C@@H]4CCC5=CC(=O)C=C[C@]5(C)[C@@H]4C(O)C[C@]3(C)[C@@]2(C(=O)CO)O1` (stereo not given in full), -0.393.
`O=C(c1ccccc1)c1ccc2nc(NC(=O)c3csc(C4CCN(c5ncnc6ccsc56)CC4)n3)[nH]c2c1` gave a z-score of -0.043.
To `COc1cc(-c2cc(-c3cccc(O)c3)cnc2N)cc(OC)c1OC` belongs -0.00175; to `CC(=CC(=O)Nc1ccccc1C(=O)O)c1ccc2ccccc2c1`, 0.934.
In turn, `O=C(c1cn(Cc2cncn2Cc2ccc(Br)cc2)cc1-c1cccc2ccccc12)N1CCOCC1` came in with a z-score of -1.26.
With `C=C[C@]1(C)CC(OC(=O)CSC(C)(C)CNC(=O)C(N)C(C)C)[C@@]2(C)C(C)CC[C@]3(CCC(=O)[C@H]32)C(C)C1O` (stereo not given in full), the z-score amounted to 2.78.
To `O=C(O)CC1CC(c2ccccc2)=NO1` (stereo not given) belongs 0.698.
To `COC(=O)C1=COC(OC2OC(CO)C(O)C(O)C2O)[C@H]2C(CO)=CC[C@H]12` (stereo not given in full) belongs -0.0973; to `CC(C)(C(=O)NCC(F)(F)C(F)(F)F)C(=O)NC1C(=O)Nc2ccccc2-c2ccccc21` (stereo not given), 0.321; to `CC(NC(=O)Cc1cc(F)cc(F)c1)C(=O)NC1C(=O)N(C)c2ccccc2-c2ccccc21` (stereo not given), 1.69.
Molecule `COc1cc2c(cc1Cc1cccc(Cl)c1F)c(=O)c(C(=O)O)cn2C(CO)C(C)C` (stereo not given) yielded a z-score of 0.532.
For `CC(C)OC(=O)C(C)N[P@](=O)(OCC1OC(n2ccc(=O)[nH]c2=O)[C@](C)(F)C1O)Oc1ccccc1` (stereo not given in full) the value was 0.864; for `CC1CC(=O)NN=C1c1ccc(NN=C(C#N)C#N)cc1` (stereo not given), -0.733.
For `CC(C)(CO)c1cc2cc(NC(=O)C3(c4ccc5c(c4)OC(F)(F)O5)CC3)c(F)cc2n1CC(O)CO` (stereo not given) the value was -0.139.
To `CCCC(C)NC(=O)c1ccc(Cl)c(Cl)c1` (stereo not given) belongs 0.701; to `COC1O[C@H]2O[C@@]3(C)CC[C@H]4[C@@H](C)CC[C@@H]([C@H]1C)[C@@]24OO3` (stereo not given in full), 0.578; to `C[C@]12CC[C@H]3c4ccc(O)cc4CC[C@H]3[C@@H]1CC(O)C2O` (stereo not given in full), -0.251.
`CNC(=C[N+](=O)[O-])NCCSCc1ccc(CN(C)C)o1` showed a z-score of -0.112.
To `CC(O)[C@@H]1C(=O)N2C(C(=O)O)=C(SC3CNC(CNS(N)(=O)=O)C3)C(C)[C@@H]12` (stereo not given in full) belongs -0.0647; to `CC(C)C(N)C(=O)OCC(CO)OCN1C=NC2C(=O)NC(N)=NC21` (stereo not given), -0.153; to `O=C(NN=Cc1ccc([N+](=O)[O-])o1)c1ccc(O)cc1`, -0.436.
`COc1cc(CCc2cc(NC(=O)c3ccc(N4CC(C)NC(C)C4)cc3)n[nH]2)cc(OC)c1` (stereo not given) yielded a z-score of -1.9.
To `O=C(NC1CCN(CCCCC2(C(=O)NCC(F)(F)F)c3ccccc3-c3ccccc32)CC1)c1ccccc1-c1ccc(C(F)(F)F)cc1` belongs -0.827.
To `COc1cc2ncnc(Sc3nnc(C)s3)c2cc1OC` belongs 1.21.
For `C=CCNC1=C2CC(C)CC(OC)C(O)C(C)C=C(C)C(OC(N)=O)C(OC)C=CC=C(C)C(=O)NC(=CC1=O)C2=O` (stereo not given) the value was -0.477; for `Cc1nc(NC(=O)N2CCCC2C(N)=O)sc1-c1csc(C(C)(C)C)n1` (stereo not given), 0.104; for `Cc1cn(C2CC(O)C(CO)O2)c(=O)[nH]c1=O` (stereo not given), 0.719.
`COc1ccc2cc1Oc1ccc(cc1)CC1c3cc(c(OC)cc3CCN1C)Oc1c(OC)c(OC)cc3c1C(C2)N(C)CC3` (stereo not given) had a z-score of -0.273.
For `CCOC(=O)C(CCc1ccccc1)NC1CSC(c2cccs2)CN(CC(=O)O)C1=O` (stereo not given) the value was -0.0675.
For the molecule `CC(=O)SC1CC2=CC(=O)CC[C@]2(C)[C@@H]2CC[C@@]3(C)[C@@H](CC[C@]34CCC(=O)O4)[C@H]12` (stereo not given in full), the z-score was -0.323.
To `CCNc1nc(Nc2cc(F)c(C(=O)N3CCOCC3)cc2OC)ncc1C(F)(F)F` belongs -0.142; to `CN1CCN(C(=O)c2cc3cc(Cl)ccc3[nH]2)CC1`, -0.0205; to `CC1=NN(c2ccc(C(=O)O)cc2)C(=O)C1=Cc1ccc(-c2cc(C)c(C)cc2[N+](=O)[O-])o1`, 0.107.
For `O=C(O)C1OC(Oc2cc3oc(-c4ccccc4)cc(=O)c3c(O)c2O)C(O)C(O)C1O` (stereo not given) the value was 0.279.
Turning to `NC(Cc1c[nH]c2ccc(O)cc12)C(=O)O` (stereo not given), the z-score was 0.553.
